Test results from the supplement of paper PMC8728848.
The entries come from a sample that favours the strongest signals as a whole.

Experiments:
Assay in all cases: glycan array binding signal (z-score within array); higher = stronger binding
Settings in all cases: glycan notation: IUPAC condensed, linker removed
[1] = target: Fuc(a1-2)Gal(b1-3)GalNAc(a1-3)[Fuc(a1-2)]Gal(b1-4)GlcNAc
Summary of the method: (§1)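 Glycan array data were curated from 3228 arrays in the Consortium for Functional Glycomics database and kept only where the protein sequence was available. Glycan names were converted to IUPAC-condensed notation, and columns mapping to the same glycan were averaged. The binding signal is a within-array Z-score, averaged across arrays of the same protein sequence at different concentrations or buffers and across linkers. Negative Z-scores can be read as non-binding.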

[2] = target: Fuc(a1-2)[Gal(a1-3)]Gal(b1-3)GlcNAc(b1-2)Man(a1-3)[Fuc(a1-2)[Gal(a1-3)]Gal(b1-3)GlcNAc(b1-2)Man(a1-6)]Man(b1-4)GlcNAc(b1-4)GlcNAc
Summary of the method: as §1

[3] = target: Fuc(a1-2)[Gal(a1-3)]Gal(b1-4)Glc
Summary of the method: as §1

[4] = target: Fuc(a1-2)[Gal(a1-3)]Gal(b1-4)GlcNAc
Summary of the method: as §1

[5] = target: Fuc(a1-2)[Gal(a1-3)]Gal(b1-4)GlcNAc(b1-2)Man(a1-3)[Fuc(a1-2)[Gal(a1-3)]Gal(b1-4)GlcNAc(b1-2)Man(a1-6)]Man(b1-4)GlcNAc(b1-4)GlcNAc
Summary of the method: as §1

[6] = target: Fuc(a1-2)[GalNAc(a1-3)]Gal(b1-3)GlcNAc(b1-2)Man(a1-3)[Fuc(a1-2)[GalNAc(a1-3)]Gal(b1-3)GlcNAc(b1-2)Man(a1-6)]Man(b1-4)GlcNAc(b1-4)GlcNAc
Summary of the method: as §1

[7] = target: Fuc(a1-2)[GalNAc(a1-3)]Gal(b1-3)GlcNAc(b1-3)GalNAc
Summary of the method: as §1

[8] = target: Fuc(a1-2)[GalNAc(a1-3)]Gal(b1-4)GlcNAc(b1-2)Man(a1-3)[Fuc(a1-2)[GalNAc(a1-3)]Gal(b1-4)GlcNAc(b1-2)Man(a1-6)]Man(b1-4)GlcNAc(b1-4)[Fuc(a1-6)]GlcNAc
Summary of the method: as §1

[9] = target: Fuc(a1-2)[GalNAc(a1-3)]Gal(b1-4)GlcNAc(b1-3)Gal(b1-4)GlcNAc
Summary of the method: as §1

[10] = target: Fuc(a1-2)[GalNAc(a1-3)]Gal(b1-4)GlcNAc(b1-3)Gal(b1-4)GlcNAc(b1-3)Gal(b1-4)GlcNAc
Summary of the method: as §1

[11] = target: Fuc(a1-2)[GalNAc(a1-3)]Gal(b1-4)GlcNAc(b1-3)[Fuc(a1-2)[GalNAc(a1-3)]Gal(b1-4)GlcNAc(b1-6)]GalNAc
Summary of the method: as §1

[12] = target: Fuc(a1-2)[GalNAc(a1-3)]Gal(b1-4)[Fuc(a1-3)]GlcNAc(b1-3)GalNAc
Summary of the method: as §1

[13] = target: Fuc(a1-3)[Gal3S(b1-4)]GlcNAc
Summary of the method: as §1

[14] = target: Gal(b1-3)Gal(b1-4)GlcNAc
Summary of the method: as §1

[15] = target: Gal(b1-3)GalNAc(a1-3)[Fuc(a1-2)]Gal(b1-4)Glc
Summary of the method: as §1

[16] = target: Gal(b1-3)GalNAc(a1-3)[Fuc(a1-2)]Gal(b1-4)GlcNAc
Summary of the method: as §1

[17] = target: Gal(b1-3)GlcNAc(b1-3)Gal(b1-4)GlcNAc(b1-3)Gal(b1-4)GlcNAc(b1-2)[Gal(b1-3)GlcNAc(b1-3)Gal(b1-4)GlcNAc(b1-3)Gal(b1-4)GlcNAc(b1-6)]Man(a1-6)[Gal(b1-3)GlcNAc(b1-3)Gal(b1-4)GlcNAc(b1-3)Gal(b1-4)GlcNAc(b1-2)Man(a1-3)]Man(b1-4)GlcNAc(b1-4)[Fuc(a1-6)]GlcNAc
Summary of the method: as §1

[18] = target: Gal(b1-3)GlcNAc(b1-3)Gal(b1-4)GlcNAc(b1-6)[Gal(b1-3)GlcNAc(b1-3)]Gal(b1-4)Glc
Summary of the method: as §1

[19] = target: Gal(b1-3)[Fuc(a1-4)]GlcNAc(b1-2)Man(a1-3)[Gal(b1-3)[Fuc(a1-4)]GlcNAc(b1-2)Man(a1-6)]Man(b1-4)GlcNAc(b1-4)[Fuc(a1-6)]GlcNAc
Summary of the method: as §1

[20] = target: Gal(b1-4)GlcNAc(b1-2)Man(a1-3)[GlcNAc(b1-2)Man(a1-6)]Man(b1-4)GlcNAc(b1-4)GlcNAc
Summary of the method: as §1

[21] = target: Gal(b1-4)GlcNAc(b1-3)Gal(b1-4)GlcNAc(b1-2)Man(a1-3)[Gal(b1-4)GlcNAc(b1-3)Gal(b1-4)GlcNAc(b1-2)Man(a1-6)]Man(b1-4)GlcNAc(b1-4)[Fuc(a1-6)]GlcNAc
Summary of the method: as §1

[22] = target: Gal(b1-4)GlcNAc(b1-3)Gal(b1-4)GlcNAc(b1-3)Gal(b1-4)GlcNAc(b1-3)Gal(b1-4)GlcNAc(b1-2)Man(a1-3)[Gal(b1-4)GlcNAc(b1-3)Gal(b1-4)GlcNAc(b1-3)Gal(b1-4)GlcNAc(b1-3)Gal(b1-4)GlcNAc(b1-2)Man(a1-6)]Man(b1-4)GlcNAc(b1-4)[Fuc(a1-6)]GlcNAc
Summary of the method: as §1

[23] = target: Gal3S(b1-4)Glc6S
Summary of the method: as §1

[24] = target: GalNAc4S6S(b1-4)GlcNAc
Summary of the method: as §1

[25] = target: GlcA(b1-3)GlcNAc
Summary of the method: as §1

[26] = target: GlcNAc(b1-2)[GlcNAc(b1-4)]Man(a1-3)[GlcNAc(b1-4)][GlcNAc(b1-2)[GlcNAc(b1-6)]Man(a1-6)]Man(b1-4)GlcNAc(b1-4)[Fuc(a1-6)]GlcNAc
Summary of the method: as §1

[27] = target: GlcNAc(b1-2)[GlcNAc(b1-6)]Man(a1-6)[GlcNAc(b1-2)Man(a1-3)]Man(b1-4)GlcNAc(b1-4)GlcNAc
Summary of the method: as §1

[28] = target: GlcNAc(b1-3)Gal(b1-3)GalNAc
Summary of the method: as §1

[29] = target: GlcNAc(b1-3)Gal(b1-4)GlcNAc(b1-3)Gal(b1-4)GlcNAc(b1-3)Gal(b1-4)GlcNAc(b1-3)Gal(b1-4)GlcNAc(b1-2)Man(a1-3)[GlcNAc(b1-3)Gal(b1-4)GlcNAc(b1-3)Gal(b1-4)GlcNAc(b1-3)Gal(b1-4)GlcNAc(b1-3)Gal(b1-4)GlcNAc(b1-2)Man(a1-6)]Man(b1-4)GlcNAc(b1-4)[Fuc(a1-6)]GlcNAc
Summary of the method: as §1

[30] = target: GlcNAc(b1-3)Gal(b1-4)GlcNAc(b1-3)Gal(b1-4)GlcNAc(b1-3)Gal(b1-4)GlcNAc(b1-3)Gal(b1-4)GlcNAc(b1-2)[GlcNAc(b1-3)Gal(b1-4)GlcNAc(b1-3)Gal(b1-4)GlcNAc(b1-3)Gal(b1-4)GlcNAc(b1-3)Gal(b1-4)GlcNAc(b1-6)]Man(a1-6)[GlcNAc(b1-3)Gal(b1-4)GlcNAc(b1-3)Gal(b1-4)GlcNAc(b1-3)Gal(b1-4)GlcNAc(b1-3)Gal(b1-4)GlcNAc(b1-2)Man(a1-3)]Man(b1-4)GlcNAc(b1-4)[Fuc(a1-6)]GlcNAc
Summary of the method: as §1

B1: CvGal2 (Crassostrea virginica) (protein)
chain: MGSSHHHHHHSSGLVPRGSHMRIREAGKRKDTTKVYQIPDGLFPGQQVMLRGRVPWGSKSFSINFSATPRMGEGDILFHLNPRPSEGVCIRNALLNGSWGAEEKWQPYFPFDDGRSFSVKIEVTNDAFRTFVNGRPFVDFLHRTDFRAGKYLTLREGAEYYDVIFQSKPNIPLTTAIHNGMRIGKTIRIRGMCTAQDGFAINFNDNRNNIYFHFNARPAQRTVVRNSYFGSWGNEETAISKEFPFYPFLYFYASFVCMEDKFAVYVNDEHFIDFAHRGNPNNISVLQIKGSVNVLDTECLEPMGEDAMTEVDSGLENGDLFVLNGLMTERGKTFAVNFLNGFTENDDIALHFNPRKSTGEVVLNSRYGGAWQSEEKVALPGVFWSNRPLQVKVETKRNKFKIYVNGVDLAKYKIRGNVEDVHAVQVKGDVFLLETLLLKRLMKPVWERLTGGIRPGTWVTLQGTPKKNWQQFVVNFALDDTLDGDIAFHFNVRRGARQVVRNHRQSGAWGREETVTPFFAFDSEATFEIVFFVKEEKFLIYFNGKLFFEFVHRVPVERITHIYMDGDCNFYEPEVVI
glycan array binding signal (z-score) [1]: 4.44
glycan array binding signal (z-score) [2]: 5.23
glycan array binding signal (z-score) [3]: 4.03
glycan array binding signal (z-score) [4]: 2.16
glycan array binding signal (z-score) [5]: 7.14
glycan array binding signal (z-score) [6]: 4.12
glycan array binding signal (z-score) [7]: 0.97
glycan array binding signal (z-score) [8]: 3.72
glycan array binding signal (z-score) [9]: 3.77
glycan array binding signal (z-score) [10]: 4.33
glycan array binding signal (z-score) [11]: 6.77
glycan array binding signal (z-score) [12]: -0.333
glycan array binding signal (z-score) [13]: -0.329
glycan array binding signal (z-score) [14]: 0.538
glycan array binding signal (z-score) [15]: 3.35
glycan array binding signal (z-score) [16]: 4.05
glycan array binding signal (z-score) [17]: 2.77
glycan array binding signal (z-score) [18]: 4.4
glycan array binding signal (z-score) [19]: -0.33
glycan array binding signal (z-score) [20]: -0.329
glycan array binding signal (z-score) [21]: -0.175
glycan array binding signal (z-score) [22]: -0.126
glycan array binding signal (z-score) [23]: 0.689
glycan array binding signal (z-score) [24]: -0.33
glycan array binding signal (z-score) [25]: -0.318
glycan array binding signal (z-score) [26]: -0.32
glycan array binding signal (z-score) [27]: -0.338
glycan array binding signal (z-score) [28]: -0.316
glycan array binding signal (z-score) [29]: -0.163
glycan array binding signal (z-score) [30]: 0.428
